From PubChem
RORg inh = blocks mouse ROR gamma transcriptional activity; Drosophila S2 Gal4-RORgamma UAS-luciferase reporter, 20 h; Potency, µM (doses to about 53.6 µM), for inactives: top-dose activity change, negative = inhibition, actives largely listed as inhibitors; hit rate 5.4% among 310,000; AID 2551; note: potency is the fitted concentration of half-maximal effect; % is set by controls: 0 for no effect and ±100 for the full control effect; nearly all actives have a fitted effect of over 60% in size
Target sequence (P51450 whole entry, looked up, the tested form may be a part): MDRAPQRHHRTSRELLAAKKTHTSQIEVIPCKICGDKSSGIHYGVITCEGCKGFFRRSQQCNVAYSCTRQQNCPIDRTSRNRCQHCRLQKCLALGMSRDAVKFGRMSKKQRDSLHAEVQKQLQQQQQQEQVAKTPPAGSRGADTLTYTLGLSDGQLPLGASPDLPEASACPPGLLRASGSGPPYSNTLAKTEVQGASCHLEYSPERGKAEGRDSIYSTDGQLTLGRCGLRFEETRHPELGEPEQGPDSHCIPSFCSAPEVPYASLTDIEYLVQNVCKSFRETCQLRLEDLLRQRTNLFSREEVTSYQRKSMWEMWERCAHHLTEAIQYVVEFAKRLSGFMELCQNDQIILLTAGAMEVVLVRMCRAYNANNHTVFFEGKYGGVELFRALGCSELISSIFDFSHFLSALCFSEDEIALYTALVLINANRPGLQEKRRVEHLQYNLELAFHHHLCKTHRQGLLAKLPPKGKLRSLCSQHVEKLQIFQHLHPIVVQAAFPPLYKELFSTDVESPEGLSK
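Schneider cells (Drosophila), stable Gal4 DBD–ROR gamma + UAS-luc; 1 hr cmpd preincubation; Cu2+ induction 700 uM final; 20 hr ambient; luminescence.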
SW480 rerep = induces DNA re-replication in SW480 colon adenocarcinoma cells; SW480 DNA re-replication, Hoechst DNA content imaging, 48 h; Potency, µM (titrated, usually from 46.1 µM), without a hit: at the top dose re-replication activation, usual class: activators; hit rate 1.8% among 340,000; AID 624297; note: potency is the fitted concentration of half-maximal effect; % of control where 0% means no effect; nearly all actives have a fitted effect of over 55% in size
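Treated cells incubate 48 hr (37 C, 5% CO2), are stained 40 min with Hoechst, and nuclear fluorescence is enumerated; a rise in nuclei with high DNA signal marks re-replication.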
MCF10A rereplic = inducers of DNA re-replication in MCF 10A breast cells; MCF 10A DNA re-replication, Hoechst nuclear intensity, 48 h; Potency, µM (highest dose often 46.1 µM), for the others: top-dose activity, positive = re-replication, most hits filed as activators; hit rate 2.9% among 350,000; AID 624296; note: potency is the fitted concentration of half-maximal effect; % of control where 0% means no effect; nearly all actives have a fitted effect of over 50% in size
Giardia kill = Giardia lamblia killing | AID 540267 | Giardia lamblia trophozoite viability | activity change, % at 7.66 µM, hits read low | hit rate 0.15% among 340,000; in the data active = activity change below about -80%; inconclusive = between about -30% and that limit;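 note: parasites exposed to compound for two days anaerobically before the ATP read; % is set by controls: 0 for no effect and ±100 for the full control effect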
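Killing of trophozoites was scored by loss of ATP luminescence after a 48 hrs anaerobic exposure to compounds at 37 deg C, using 100 cells per well.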
BCR signal inh = chronic active BCR signaling inhibition; ABC-DLBCL IkBa-CBG/CBR reporter, luminescence ratio, 4 h; hit rate 0.05% among 340,000; Potency, µM (doses to about 46.1 µM), without a hit: at the highest dose activity change, negative = inhibition, usual class: inhibitors; AID 493014; active = well fitted inhibition curve with a large enough effect in the signal ratio, with a control signal flat, not every such curve was filed as active; inconclusive = small, poorly fitted or top-dose-only effect, or effect the other way, or a change in a side signal; the % refers to the signal ratio;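 note: potency is the fitted concentration of half-maximal effect; plate controls were basal doxycycline-induced cells for no effect and cells given 10 µM MG132 for full effect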
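TMD8 ABC-DLBCL cells carrying doxycycline-inducible green luciferase fused to IkappaBalpha plus unfused red luciferase were exposed to compounds (up to 46 uM) for 4 hrs at 37C. Activity came from the overlap-corrected green/red luminescence ratio.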
Gal4-VP16 FLuc = counter-screen for ROR gamma inhibitors: Gal4-VP16 reporter; Drosophila S2 Gal4-VP16 UAS-luciferase, luminescence, 20 h; AID 2546; Potency, µM (doses to about 53.6 µM), without a hit: at the top dose activity, negative = inhibition, usual class: inhibitors; hit rate 3.5% among 310,000;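 note: Gal4-VP16 expression switched on by copper sulfate through the metallothionein promoter; potency is the fitted concentration of half-maximal effect; % is set by controls: 0 for no effect and ±100 for the full control effect; nearly all actives have a fitted effect of over 50% in size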
Starred values were filed as active, the others as inactive; [ ] = another dose, or the depositor's remark. Shown are actives, neighbours in structure and some others; about 8.3% of the full set was active somewhere. Unless noted, calls come from the whole dose curve; as a rule, active = well fitted curve in the direction sought with a large enough effect; inconclusive = small, poorly fitted or top-dose-only effect, or another doubt; inactive = no such curve, though single readings can be large; an effect the other way counts as inactive or inconclusive.

Results for O=C(Nc1nc2ccc(Cl)cc2s1)c1ccco1 ?
RORg inh: inconclusive; SW480 rerep: 4.2%; MCF10A rereplic: 12.8%; Giardia kill: -12.6; BCR signal inh: inconclusive; Gal4-VP16 FLuc: inconclusive

How did COc1ccc(C(=O)NN/C(C)=C/C(=O)C(F)(F)C(F)(F)C(F)(F)F)cc1 do in these assays?
RORg inh: 5.62µM*; SW480 rerep: -2.7%; MCF10A rereplic: inconclusive; Giardia kill: 9.1; BCR signal inh: inconclusive; Gal4-VP16 FLuc: 5.62µM*

Results for COc1ccc(/C=C/C(=O)c2ccc(NC3=NCCCS3)cc2)cc1OC ?
RORg inh: inconclusive; SW480 rerep: inconclusive; MCF10A rereplic: inconclusive; Giardia kill: 3.5; BCR signal inh: inconclusive; Gal4-VP16 FLuc: -7.2%

How did COc1cccc2sc(NNC(=O)C3COc4ccccc4O3)nc12 (stereo not drawn) do in these assays?
RORg inh: 3.55µM*; SW480 rerep: -0.6%; MCF10A rereplic: -0.7%; Giardia kill: 0.8; BCR signal inh: -11.9%; Gal4-VP16 FLuc: 9.6%

How did COc1ccc(OC)c(-n2c(=S)[nH]c3cc(C(=O)N4CCN(c5ccccc5)CC4)ccc3c2=O)c1 do in these assays?
RORg inh: 11.2µM*; SW480 rerep: -5.3%; MCF10A rereplic: -1.3%; Giardia kill: 1.8; BCR signal inh: 5.6%; Gal4-VP16 FLuc: -8.9%

Results for c1ccc(Cn2cnc3ccccc32)cc1 ?
RORg inh: -30.0%; SW480 rerep: 0.2%; MCF10A rereplic: inconclusive; Giardia kill: -7.7; BCR signal inh: -13.2%; Gal4-VP16 FLuc: -18.4%

Results for Cc1ccccc1NC(=O)C1Cc2ccccc2CN1C(=O)c1ccco1 (stereo not drawn) ?
RORg inh: 7.8%; SW480 rerep: 1.2%; MCF10A rereplic: 2.5%; Giardia kill: -2.6; BCR signal inh: inconclusive; Gal4-VP16 FLuc: 0.8%

What do the screens show for `COC(=O)c1cc(C(=O)c2cc(F)ccc2O)cn2c(=O)c3c(C)c(C)sc3nc12`?
RORg inh: 7.6%; SW480 rerep: inconclusive; MCF10A rereplic: 3.66µM*; Giardia kill: inconclusive; BCR signal inh: 1.2%; Gal4-VP16 FLuc: -7.8%

What do the screens show for `Cc1c(C(=O)NNC(=O)c2csc(N3CCOCC3)n2)oc2ccccc12`?
SW480 rerep: 0.9%; MCF10A rereplic: 14.6µM*; Giardia kill: -11.2; BCR signal inh: inconclusive

Results for COCCNC(=O)/C(C#N)=C\c1ccc(CNC(=O)C(=O)Nc2ccc(C)c(C)c2)o1 ?
RORg inh: 15.2%; SW480 rerep: -8.2%; MCF10A rereplic: inconclusive; Giardia kill: -26.6; BCR signal inh: inconclusive; Gal4-VP16 FLuc: -16.5%

What do the screens show for `CC1=CC(C)(C)N2C(=O)C3(C(C#N)=C(N)Oc4cc(O)ccc43)c3c(C)c(C)cc1c32` (stereo not drawn)?
RORg inh: 2.82µM*; SW480 rerep: 5.3%; MCF10A rereplic: 70.9%; Giardia kill: -1.5; BCR signal inh: inconclusive; Gal4-VP16 FLuc: -12.0%

How did CCCCNC(=S)NNC(=O)CCn1nc(C)c(Br)c1C do in these assays?
RORg inh: 0.631µM*; SW480 rerep: 8.2µM*; MCF10A rereplic: 6.1%; Giardia kill: -5.6; BCR signal inh: inconclusive; Gal4-VP16 FLuc: 2.82µM*

Results for Cn1c(=O)c(C(=S)NC(=O)C2CC2)c(N)n(Cc2ccccc2)c1=O ?
RORg inh: 1.26µM*; BCR signal inh: -4.7%; Gal4-VP16 FLuc: 1µM*

Results for O=[N+]([O-])c1ccccc1Nc1nc(-c2cccnc2)cs1 ?
RORg inh: 22.8%[1.91 µM]; SW480 rerep: -5.1%; MCF10A rereplic: 15.3%; Giardia kill: 7.2; BCR signal inh: inconclusive; Gal4-VP16 FLuc: 12.1%

How did C=CC[C@@H]1C=C[C@H](O/N=C(\C)CCN2CCc3nc(-c4ccccc4)c(-c4ccccc4)cc3C2)[C@H](CO)O1 do in these assays?
RORg inh: -6.9%[10 µM]; Gal4-VP16 FLuc: -5.5%[10 µM]

How did Cc1ccsc1C(=O)NNC(=O)c1cccc(S(=O)(=O)N2CCCC2)c1 do in these assays?
SW480 rerep: 1.0%; MCF10A rereplic: -3.0%; Giardia kill: 11.3; BCR signal inh: -4.6%

How did Cc1ccc(-c2nnc(NC(=O)CCS(=O)(=O)c3ccccc3)o2)c(C)c1 do in these assays?
SW480 rerep: 3.9%; MCF10A rereplic: inconclusive; Giardia kill: -5.7; BCR signal inh: 7.7%

Results for O=C(Nc1ccc(CN2CCOCC2)cc1)c1ccc(-c2cccc(Cl)c2)o1 ?
RORg inh: 19.3%; SW480 rerep: 3.3%; MCF10A rereplic: inconclusive; Giardia kill: 12.8; BCR signal inh: inconclusive; Gal4-VP16 FLuc: -13.7%

Results for C/C(=N\NC(=O)C(C)Oc1ccc([N+](=O)[O-])cc1)c1ccccn1 (stereo not drawn) ?
RORg inh: 1.12µM*; SW480 rerep: 6.51µM*; MCF10A rereplic: 14.6µM*; Giardia kill: -9.9; BCR signal inh: 3.4%; Gal4-VP16 FLuc: 2.24µM*

What do the screens show for `Cc1ccc(C(=O)CSc2nc(-c3ccccc3)ccc2C#N)cc1`?
RORg inh: 6.9%; SW480 rerep: inconclusive; MCF10A rereplic: 3.66µM*; Giardia kill: -10.1; BCR signal inh: -0.1%; Gal4-VP16 FLuc: 6.5%

Results for CCOC(=O)c1c(C)oc2c1c(CN1CCN(C(=O)OCC)CC1)c(O)c1ccccc12 ?
RORg inh: -40.1%; SW480 rerep: -2.1%; MCF10A rereplic: inconclusive; Giardia kill: -11.8; BCR signal inh: inconclusive; Gal4-VP16 FLuc: -20.8%

What do the screens show for `Cc1cccc(C)c1NC(=S)N/N=C/c1ccc(OCCC(C)C)cc1`?
RORg inh: 1.58µM*; SW480 rerep: 18.5%; MCF10A rereplic: 13.0%; Giardia kill: 24.9; BCR signal inh: inconclusive; Gal4-VP16 FLuc: 2.82µM*

Results for CCCCOc1cccc(C(=O)NC(=S)Nc2cccnc2)c1 ?
RORg inh: 11.2µM*; SW480 rerep: -6.3%; MCF10A rereplic: 3.2%; Giardia kill: 5.3; BCR signal inh: -18.6%; Gal4-VP16 FLuc: inconclusive

Results for Cc1ccc(NC(=O)CNCC2CCCCC2)cc1S(=O)(=O)N(C)C ?
RORg inh: 12.2%; SW480 rerep: -15.1%; MCF10A rereplic: 5.8%; Giardia kill: -2.6; BCR signal inh: 5.4%; Gal4-VP16 FLuc: -3.6%

How did CCOC(=O)N1CCN(Cc2nc3c(c(=O)n(C)c(=O)n3C)n2CCCc2ccccc2)CC1 do in these assays?
RORg inh: -5.8%; SW480 rerep: 8.5%; MCF10A rereplic: -1.2%; Giardia kill: 31.1; BCR signal inh: 5.1%; Gal4-VP16 FLuc: 0.3%

How did Cc1ccc(-n2nnnc2C(Cl)c2nnnn2-c2ccc(C)cc2)cc1 do in these assays?
RORg inh: 11.2µM*; SW480 rerep: 21.1%; MCF10A rereplic: 1.8%; Giardia kill: -26.3; BCR signal inh: inconclusive; Gal4-VP16 FLuc: 8.91µM*

How did CC(C)c1ccccc1-n1c(SCC(=O)c2ccc3c(c2)NC(=O)CO3)nc2ccccc2c1=O do in these assays?
RORg inh: 2.82µM*; SW480 rerep: -0.9%; MCF10A rereplic: -2.2%; Giardia kill: -11.8; BCR signal inh: -0.6%; Gal4-VP16 FLuc: 6.9%
